From PubChem BioAssay (NCATS)
Records with an inconclusive call do not appear. Values without a mark were called inactive. The source made the active and inactive calls. Calls follow the shape of the dose curve; as a rule, active = well fitted inhibition curve with a large enough effect; inconclusive = small, poorly fitted or top-dose-only effect; inactive = flat fitted curve, though single readings scatter.

Assay: BET inhibitor-based combinations targeting novel dependencies in MECOM-rearranged (r) AML: AML-194 cell line (AID 2202237; also: nearly all actives have a fitted effect of over 40% in size;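 as to viability (% of control): plate controls were vehicle wells for no effect and wells without cells for full effect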)
Conditions: AML-194 (MECOM-r AML) viability, CellTiter-Glo, 48 h; series mostly up to 46 µM; viability (% of control): at the top concentration
How it was run: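 500 cells/well; 11-pt dose curve; 48 h, standard incubator; CellTiter-Glo luminescence after 15 min RT; DMSO/empty-well normalization; AUC plus Z-AUC (mean-centered within each line).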
Potency is read from the fitted curve at half-maximal effect.

SMILES	viability (% of control) [%]	Potency
COC1(CS(=O)c2ccccc2)CCN(CCc2c[nH]c3ccc(F)cc23)CC1 (stereo unspecified)	95.3	–
C[C@@H]1O[C@@H](O[C@H]2C[C@@H](O)[C@]3(CO)[C@H]4[C@H](O)C[C@]5(C)[C@@H](C6=CC(=O)OC6)CC[C@]5(O)[C@@H]4CC[C@]3(O)C2)[C@H](O)[C@H](O)[C@H]1O	–	46.8 nM (active)
N=c1c2c(-c3ccccc3)c(-c3ccccc3)n(Cc3ccccc3)c2ncn1C1CCC(O)CC1 (stereo unspecified)	–	4680 nM (active)
CC(NC(C)(C)C)C(=O)c1cccc(Cl)c1 (stereo unspecified)	113	–
N[C@@H](Cc1ccc(N(CCCl)CCCl)cc1)C(=O)O	–	2950 nM (active)
COc1cccc2c1C(=O)c1c(O)c3c(c(O)c1C2=O)C[C@@](O)(C(=O)CO)CC3OC1CC(N2CCOC(OC)C2)C(O)C(C)O1 (stereo partly specified)	–	4.2 nM (active)
CC1=C(O)C(=O)C=C2C1=CC=C1[C@@]2(C)CC[C@@]2(C)[C@@H]3C[C@](C)(C(=O)O)CC[C@]3(C)CC[C@]12C	–	1180 nM (active)
C#CC1(O)CCC2C3CCC4=CC(=O)CCC4(C)C3CCC21C (stereo unspecified)	87.8	–
CCCCCC[C@H]1C(=O)O[C@H](C)[C@H](NC(=O)c2cccc(NC=O)c2O)C(=O)O[C@@H](C)[C@@H]1OC(=O)CC(C)C	95.9	–
COc1ccc(C(=O)c2c(C)n(CCN3CCOCC3)c3cc(I)ccc23)cc1	–	9340 nM (active)
C[C@](O)(COc1ccc(C#N)cc1)C(=O)Nc1ccc(C#N)c(C(F)(F)F)c1	94.9	–
